# Results as given in PubChem BioAssay AID1209 (Sanford-Burnham Center for Chemical Genomics, 2008).
# The campaign covered roughly 190,000 compounds. About 810 (0.43%) were called active. This is one part of a sample in which actives are shown more often than they occur. No stated cut-off is given here; in the data, active means inhibition above about 50%; inactive means the rest.
# Biological target: Mannose-6-phosphate isomerase (Homo sapiens) (UniProt P34949)
# Assay: MPI enzyme activity inhibition – biochemical, fluorescence intensity, coupled assay, primary screen (AID 1209);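 further: plate controls were DMSO vehicle for no effect and wells lacking substrate for full effect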
# Conditions: purified PMI enzyme, at 20 µM, stronger effect = higher value
# Sequence of Mannose-6-phosphate isomerase (Homo sapiens) (P34949 whole entry, looked up): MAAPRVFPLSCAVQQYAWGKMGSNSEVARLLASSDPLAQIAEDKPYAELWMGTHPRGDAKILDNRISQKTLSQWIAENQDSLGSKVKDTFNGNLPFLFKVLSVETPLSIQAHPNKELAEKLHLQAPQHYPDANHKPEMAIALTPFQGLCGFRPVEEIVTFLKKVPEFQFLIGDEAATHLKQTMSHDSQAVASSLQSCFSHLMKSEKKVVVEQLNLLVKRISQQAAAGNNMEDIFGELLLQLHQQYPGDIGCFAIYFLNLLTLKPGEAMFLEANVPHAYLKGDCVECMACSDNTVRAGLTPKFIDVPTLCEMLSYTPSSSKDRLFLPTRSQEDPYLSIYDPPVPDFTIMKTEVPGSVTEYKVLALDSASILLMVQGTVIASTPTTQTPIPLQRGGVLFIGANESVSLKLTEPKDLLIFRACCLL
row,SMILES,inhibition
1,CCn1c(N)c(C(=O)N2CCOCC2)sc1=S,8.6% (inactive)
2,Cc1cccc(C(=O)CC(=O)c2cc(Cl)ccc2O)c1,5.2% (inactive)
3,COc1ccccc1-n1c(SCC(=O)NC2CCS(=O)(=O)C2)nc2cc([N+](=O)[O-])ccc21 (stereo not drawn),5.5% (inactive)
4,COc1ccc(NC(=O)c2ccc3nccnc3c2)cc1,-5.2% (inactive)
5,CC(NC(=O)c1sc2ccccc2c1Cl)C1CCCO1 (stereo not drawn),6.7% (inactive)
6,CCc1ccc(/C=C/c2c[nH]c3ccccc23)[n+](CC)c1,51.8% (active)
7,CC(=O)N1c2ccccc2C(C)(C)C2CCC(C)CC21 (stereo not drawn),0.8% (inactive)
8,C=CCN=c1scc(C)n1/N=C/c1ccc(O)c(O)c1,49.2% (inactive)
9,COCCN=c1scc(-c2ccco2)n1/N=C/c1ccc(O)c(O)c1O,69.7% (active)
10,COc1ccccc1C1=Nn2c(COc3ccccc3)nnc2SC1,67.8% (active)
11,CN(Cc1cccnc1)Cc1cn(C)nc1-c1ccc(Oc2ccccc2)cc1,50.7% (active)
12,O=C(COC(=O)c1ccc(S(=O)(=O)N2CCCC2)cc1)Nc1cccnc1Cl,-7.2% (inactive)
13,CC(C)OCCCNC(=S)Nc1ccc2nc3n(c(=O)c2c1)CCCCC3,-2.7% (inactive)
14,CCOC(=O)c1c(N)sc(N)c1C(=O)OCC,60.1% (active)
15,C/C(=N\Nc1nc(N2CCOCC2)nc(N2CCOCC2)n1)c1cccc([N+](=O)[O-])c1,-11.8% (inactive)
16,O=C(NCc1ccc2c(c1)OCO2)c1cc(-c2ccccc2)on1,15.7% (inactive)
17,O=c1nc(-c2ccccc2)c2ccccc2[nH]1,10.3% (inactive)
18,COc1ccccc1OCCOCCOc1ccc(C)cc1Br,11.4% (inactive)
19,O=C(O)c1csc(Cc2ccccc2)n1,-2.4% (inactive)
20,O=C(C1CCN(S(=O)(=O)c2cccc3nsnc23)CC1)N1CCn2c1nc1ccccc12,8.5% (inactive)
21,COC(=O)/C=c1/sc2nc3ccccc3n2c1=O,75.6% (active)
22,O=c1cc(-c2ccc(O)cc2)oc2c([C@@H]3O[C@H](CO)[C@@H](O)[C@H](O)[C@H]3O)c(O)c([C@@H]3O[C@H](CO)[C@@H](O)[C@H](O)[C@H]3O)c(O)c12,-0.7% (inactive)
23,COc1ccc(NS(=O)(=O)c2ccc(N3CCOCC3)c(NC(=O)C(C)C)c2)cc1,-20% (inactive)
24,CCOc1ccc(S(=O)(=O)NCc2ccccc2)cc1C(N)=O,8.4% (inactive)
25,O=C1c2ccccc2C(=O)N1CN(C(=O)COc1ccccc1)c1ccccc1,3.5% (inactive)

row,SMILES,inhibition
1,Cc1cc(C)n(-c2cc(N3CCN(S(=O)(=O)c4ccc(Br)cc4)CC3)ccc2[N+](=O)[O-])n1,13.5% (inactive)
2,Oc1c(C(c2cccs2)N2CCN(c3ccccc3)CC2)sc2ncnn12 (stereo not drawn),-6.2% (inactive)
3,CN1CCc2nc3sc(C(=O)NCc4ccccc4)c(N)c3cc2C1,-30.8% (inactive)
4,CC(=O)c1cc2cc(O)ccc2o1,3.2% (inactive)
5,OCCCNC(=S)Nc1ccc2nccnc2c1,-2.7% (inactive)
6,CN1C(=O)/C(=C2\SC(=S)N(C(CCC(=O)O)C(=O)O)C2=O)c2ccccc21 (stereo not drawn),22.8% (inactive)
7,COc1ccccc1NS(=O)(=O)c1cc(NC(=O)Nc2ccccc2)ccc1N1CCCCC1,14.8% (inactive)
8,c1ccc2[nH]c(N3CCOCC3)nc2c1,-5% (inactive)
9,O=C1CCC/C1=C/Nc1ccc2c(c1)OCO2,26.9% (inactive)
10,O=C(O)CCN=Cc1c(O)c2ccccc2oc1=O,7.6% (inactive)
11,CCCCOc1ccc(CSc2nnc(C)n2N)cc1[N+](=O)[O-],-8.7% (inactive)
12,COc1ccc(S(=O)(=O)N2CC(O)CC2C(=O)OCC(=O)Nc2ccc(Cl)cn2)cc1 (stereo not drawn),13.3% (inactive)
13,CC[n+]1c(C)sc2c3ccsc3ccc21,66.7% (active)
14,Oc1c(CN2CCCCC2)cc(Br)c2cccnc12,51.6% (active)
15,Fc1ccc(-c2cc(C(F)(F)F)n3ncnc3n2)cc1,-18.4% (inactive)
16,COc1ccc(OC)c(NC(=O)C2C(C(=O)O)C3(Cl)C(Cl)=C(Cl)C2(Cl)C3(Cl)Cl)c1 (stereo not drawn),18.2% (inactive)
17,O=C(CSc1ncnc2ccccc12)c1ccc2c(c1)OCCO2,9.1% (inactive)
18,Cc1nc(NC(=O)c2ccccc2)sc1-c1csc(Nc2cccc(Cl)c2)n1,0.6% (inactive)
19,COc1ccc2nc(NC(=O)CNS(=O)(=O)c3cccs3)sc2c1,1.5% (inactive)
20,Cc1cccc(-n2c3nc(=O)[nH]c(=O)c-3cc3c(C)nn(-c4ccccc4)c32)c1,6.4% (inactive)
21,O=C(O)CC1S/C(=N/N=C/c2ccc(-c3ccc(Cl)c([N+](=O)[O-])c3)o2)NC1=O (stereo not drawn),-9% (inactive)
22,CCN1C(=O)N(C)C2(c3ccccc3)N(C)C(=O)N(C)C12c1ccccc1 (stereo not drawn),13.6% (inactive)
23,Cc1nn(C)cc1C(=O)Nc1cc(Oc2ccc(Cl)cc2)cc([N+](=O)[O-])c1,-2.9% (inactive)
24,Cc1ccc(N/C=C/C(=O)c2sc(-c3ccccc3)nc2C)cc1,14.3% (inactive)
25,CCC(C)(C)n1nnnc1C(c1cc2cc(C)ccc2[nH]c1=O)N1CCCc2ccccc21 (stereo not drawn),44.4% (inactive)

row,SMILES,inhibition
1,CCOc1cc(C2C(C(=O)O)c3cc(OCC)c(OCC)cc3C(=O)N2C)ccc1O (stereo not drawn),6% (inactive)
2,CCCC(=O)Nc1ccc(C(=O)Nc2ccc([N+](=O)[O-])cc2OC)cc1,-20.7% (inactive)
3,COc1ccc(-c2nc(SC(CC(=O)NCCN3CCOCC3)c3cccs3)n[nH]2)cc1 (stereo not drawn),2.7% (inactive)
4,C=CCn1c(NCCOC)nc2c1c(=O)n(C)c(=O)n2C,-2.8% (inactive)
5,CCOc1ccc(/C=N/n2cnnc2)cc1,84.4% (active)
6,COc1cccc(/C=N/NC(=O)c2ccccc2)c1OS(=O)(=O)c1ccccc1,2.4% (inactive)
7,CCOC(=O)c1sc(N)c(C(N)=O)c1C,64.3% (active)
8,CCCCC(=O)Nc1sc(C(=O)N(CC)CC)c(C)c1C(=O)OC,58.3% (active)
9,CCc1cc(C(=O)NNC(=S)Nc2ccccc2C)cs1,-8.6% (inactive)
10,Brc1ccccc1-c1nnc2sc(-c3ccc4c(c3)OCCO4)nn12,22.5% (inactive)
11,CCNC(=O)NC(=O)C(C)SCc1ccccc1C (stereo not drawn),-8.4% (inactive)
12,Cc1cccc(N2CCc3c2nc2ccc(Br)cc2c3N)c1,69.9% (active)
13,N#CCSCC(=O)Nc1ccccc1,7.9% (inactive)
14,COc1ccccc1NC(=O)N(Cc1cccs1)Cc1cc2cc3c(cc2[nH]c1=O)OCO3,9.9% (inactive)
15,CN(C)C(=O)CCSc1nnc(-c2ccncc2)o1,-4.7% (inactive)
16,CCc1ccc(C(=O)COC(=O)C(Cc2ccccc2)NC(=O)c2ccc(Cl)cc2)cc1 (stereo not drawn),11.2% (inactive)
17,O=C1C2C3C=CC(CNS(=O)(=O)c4ccccc4[N+](=O)[O-])(O3)C2C(=O)N1c1ccccc1 (stereo not drawn),-34.8% (inactive)
18,CCOc1cc(C2NC(=O)NC(c3ccccc3)=C2C(C)=O)ccc1OC(C)=O (stereo not drawn),7% (inactive)
19,CC1(C)Cc2c(c(N3CCCC3)nc3sc4c(N5CCN(CCO)CC5)ncnc4c23)CO1,-22.8% (inactive)
20,COC(=O)c1c(N2C(=O)CC(Sc3ccccc3C(=O)O)C2=O)sc(C)c1C (stereo not drawn),-16.2% (inactive)
21,C/C(=C\C(=O)c1cccnc1)Nc1ccc(O)cc1,42.8% (inactive)
22,CCN1C(=O)c2cccc3c(NC(=O)C(C)(C)C)ccc1c23,13.8% (inactive)
23,CC1(C)N=C(SCC(=O)Nc2ccc(Cl)cc2Cl)C(c2ccccc2)=N1,8.5% (inactive)
24,Cc1cc(C)nc(/N=c2/ssnc2Cl)c1,60.1% (active)
25,O=C(N/N=C/c1ccccc1)c1[nH]c2ccc(Br)cc2c1-c1ccccc1,15.4% (inactive)

row,SMILES,inhibition
1,CCOC(=O)c1ccccc1NC(=O)COC(=O)c1ccc(C)c(S(=O)(=O)N2CCOCC2)c1,6.5% (inactive)
2,O=C(COC(=O)c1cc(Cl)cc(Cl)c1)NCCN1C(=O)CSC1=O,55.7% (active)
3,Nc1ccccc1N=c1ssnc1Cl,61.4% (active)
4,Cc1cccc(-n2c(=S)[nH]c3c(oc4ccccc43)c2=O)c1,-1.9% (inactive)
5,COc1ccc(N2C(=S)NC(C)(C)CC2(C)c2ccc(OC(C)=O)cc2OC(C)=O)cc1 (stereo not drawn),-2.5% (inactive)
6,CCn1c2ccccc2c2nc3cc(S(=O)(=O)N4CCOCC4)ccc3nc21,70.3% (active)
7,CCC(CC)NC(=O)COC(=O)CCC(=O)c1cccs1,4.9% (inactive)
8,NS(=O)(=O)c1ccc(CCNC(=O)c2ccc3nc4ccc(Cl)cc4c(=O)n3c2)cc1,-11.6% (inactive)
9,C/C(N)=C(/C#N)C(=O)CSc1nn(-c2ccc(Cl)cc2)c(=S)s1,5.6% (inactive)
10,CNC(=O)CN1C(=O)c2cccc3cccc1c23,-1.5% (inactive)
11,CCOc1ccccc1N1C(=O)CC(Sc2n[nH]c(-c3ccccc3)n2)C1=O (stereo not drawn),36% (inactive)
12,COc1ccc(/C=N/Nc2cc(N(C)C)nc(N(C)C)n2)cc1,61.2% (active)
13,Cc1cccnc1NCc1ccc(O)c2ncccc12,48.4% (inactive)
14,Cc1ccc(N=c2sc(C)c(C)n2C)cc1,-13% (inactive)
15,O=c1cnnc(Nc2cccc(C(F)(F)F)c2)[nH]1,-10.6% (inactive)
16,CCOc1cc(C2CC(=O)NC(SCC)=C2C#N)ccc1O (stereo not drawn),9.3% (inactive)
17,C=CCSc1nnc(C)n1-c1ccc(Cl)cc1,21.9% (inactive)
18,O=C(CSc1nnc(-c2ccc(OC(F)F)cc2)o1)N1CCOCC1,-4.5% (inactive)
19,O=C(Cc1ccccc1F)OCC(=O)N1CCN(C(=O)c2ccco2)CC1,-7.8% (inactive)
20,O=C(Nc1ccc(N2CCN(c3ccccc3)CC2)c(F)c1)C1CC1,-5.7% (inactive)
21,COCc1cc(CN2CCN(C)CC2)c(O)c2ncccc12,36.7% (inactive)
22,CCN(CC)c1ccc(C2C(C(=O)OCCOC(C)C)=C(C)NC3=C2C(=O)CCC3)cc1 (stereo not drawn),6.2% (inactive)
23,O=C(CSc1n[nH]c(-c2ccncc2)n1)NC1CCS(=O)(=O)C1 (stereo not drawn),77.1% (active)
